The supplement of paper PMC7366291
Structures can show the parent of a compound that is named as a salt. ± gives the standard deviation or the standard deviation of the averaged measurements.

Experiments:
Settings in all cases: 25 µM; exposure: 24-48 hpf
[1] = system: Danio rerio Tg(wt1b:EGFP) embryo, pronephros; experiment: glomerular separation, fold change vs DMSO control; higher = glomeruli further apart (abnormal)
Summary of the method: (§1)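 Dechorionated Tg(wt1b:EGFP) zebrafish embryos were kept from 24 to 48 hpf at 28.5°C in HEPES-buffered E3 containing 0.003% PTU, 0.5% DMSO and 25 μM compound. The pronephroi were then imaged from the dorsal side in agarose-filled 96-well plates at 470 nm with 10 z-slices, and 16 reference points were placed by hand on maximum projections in Fiji so that a macro could calculate distances and angles. Values lying more than 2 SD from the mean of a feature were discarded. Every feature is given as a fold change against the mean of DMSO-treated embryos from the same day.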

[2] = system: Danio rerio Tg(wt1b:EGFP) embryo, pronephros; experiment: glomerular width (mean of left and right), fold change vs DMSO control; higher = wider glomerulus
Summary of the method: as §1

[3] = system: Danio rerio Tg(wt1b:EGFP) embryo, pronephros; experiment: fraction of imaged embryos annotated as normal kidney; higher = less nephrotoxic; extreme values may be limits of the assay
Summary of the method: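 Dechorionated Tg(wt1b:EGFP) zebrafish embryos were exposed in 12-well plates to 25 μM compound in 0.5% DMSO, 5 mM HEPES-buffered E3 with 0.003% PTU, from 24 to 48 hpf at 28.5°C. Tricaine-anaesthetised larvae were oriented dorsally in agarose-filled 96-well plates, and pronephroi were imaged by widefield fluorescence (470 nm, 10 z-slices). Each embryo was manually annotated from maximum projections. The read-out is the fraction of embryos per treatment assigned to the normal-kidney category.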

[4] = system: Danio rerio Tg(wt1b:EGFP) embryo, pronephros; experiment: pronephric angle neck segment to proximal convoluted tubule (mean of left and right), fold change vs DMSO control; higher = larger pronephric angle
Summary of the method: as §1

Compound | glomerular separation [1] | glomerular width [2] | fraction of imaged embryos annotated as normal kidney [3] | pronephric angle neck segment [4]
O=C1c2cccc3c2[C@H](CCC3)CN1[C@@H]1CN2CCC1CC2 [Palonosetron hydrochloride] | 1.08 ± 0.37 | 0.975 ± 0.023 | 0.667 | 1 ± 0.038
CC1(C)O[C@@H]2C[C@H]3[C@@H]4C[C@H](F)C5=CC(=O)C=C[C@]5(C)[C@@]4(F)[C@@H](O)C[C@]3(C)[C@]2(C(=O)CO)O1 [Fluocinolone acetonide] | 1.23 ± 0.54 | 1.26 ± 0.028 | 0.0833 | 1.02 ± 0.065
CCN1CCC[C@H]1CNC(=O)c1c(O)c(Cl)cc(Cl)c1OC [Raclopride] | 1.26 ± 0.47 | 0.903 ± 0.033 | 0.917 | 1.02 ± 0.12
N[C@@H](C(=O)N[C@@H]1C(=O)N2C(C(=O)O)=C(Cl)CC[C@H]12)c1ccccc1 [Loracarbef] | 1.06 ± 0.25 | 1.08 ± 0.011 | 0.917 | 0.999 ± 0.025
CC(C(O)c1ccc(O)cc1)N1CCC(Cc2ccccc2)CC1 (configuration not stated) [Ifenprodil tartrate] | 0.712 ± 0.33 | 1.04 ± 0.024 | 1 | 0.942 ± 0.089
CN(C)CCOC1=Cc2ccccc2Sc2ccc(Cl)cc21 [Zotepine] | 0.933 ± 0.24 | 0.983 ± 0.065 | 0.75 | 1.08 ± 0.11
Nc1c(Br)cc(Br)cc1CN[C@H]1CC[C@H](O)CC1 [Ambroxol hydrochloride] | 1.05 ± 0.28 | 0.969 ± 0.036 | 1 | 1.003 ± 0.0037
CCN(CCO)CCCC(C)Nc1ccnc2cc(Cl)ccc12 (configuration not stated) [Hydroxychloroquine sulfate] | 1.03 ± 0.49 | 1.038 ± 0.0043 | 0.833 | 0.935 ± 0.055
COc1ccc2[nH]c([S+]([O-])Cc3ncc(C)c(OC)c3C)nc2n1 (configuration not stated) [Tenatoprazole] | 1.61 ± 0.86 | 0.93 ± 0.064 | 0.917 | 1.17 ± 0.069
CC(Cc1cccc(C(F)(F)F)c1)NCCOC(=O)c1ccccc1 (configuration not stated) [Benfluorex] | 0.843 ± 0.23 | 1 ± 0.03 | 0.917 | 1.04 ± 0.045
CCOC(=O)[C@H](CCc1ccccc1)N[C@@H](C)C(=O)N1CCC[C@H]1C(=O)O [Enalapril maleate] | 0.704 ± 0.19 | 1.01 ± 0.03 | 0.667 | 0.9423 ± 0.0071
O=c1cc(-c2ccc(O)c(O)c2)oc2cc(O)cc(O)c12 [Luteolin] | 0.869 ± 0.36 | 0.9662 ± 0.004 | 0.917 | 0.999 ± 0.006
CC(=O)O[C@H]1C(=O)[C@@]2(C)[C@H]([C@H](OC(=O)c3ccccc3)[C@]3(O)C[C@H](OC(=O)[C@H](O)[C@@H](NC(=O)c4ccccc4)c4ccccc4)C(C)=C1C3(C)C)[C@]1(OC(C)=O)CO[C@@H]1C[C@@H]2O [Paclitaxel] | 1.59 ± 0.55 | 1.06 ± 0.015 | 1 | 0.964 ± 0.021
CCC(=O)O[C@]1(C(=O)SCF)[C@H](C)C[C@H]2[C@@H]3C[C@H](F)C4=CC(=O)C=C[C@]4(C)[C@@]3(F)[C@@H](O)C[C@@]21C [Fluticasone propionate] | 1.84 ± 0.75 | 1.27 ± 0.021 | 0.0833 | 1.04 ± 0.079
CN(C)CCCN1c2ccccc2CCc2ccccc21 [Imipramine hydrochloride] | 0.946 ± 0.39 | 1.02 ± 0.14 | 0.75 | 0.996 ± 0.041
CC1CCc2cc(F)cc3c(=O)c(C(=O)O)cn1c23 (configuration not stated) [Flumequine] | 2.57 ± 1.2 | 1.05 ± 0.023 | 0.583 | 1.15 ± 0.046
C#C[C@]1(O)CC[C@H]2[C@@H]3CCC4=Cc5oncc5C[C@]4(C)[C@H]3CC[C@@]21C [Danazol] | 3.7 ± 1.5 | 0.592 ± 0.0074 | 0 | 1.1 ± 0.12
Cc1onc(-c2c(Cl)cccc2Cl)c1C(=O)N[C@@H]1C(=O)N2[C@@H]1SC(C)(C)[C@@H]2C(=O)O [Dicloxacillin sodium salt hydrate] | 1.24 ± 0.43 | 1.009 ± 0.0084 | 0.818 | 0.998 ± 0.017
CCOC(=O)C(C)(C)Oc1ccc(Cl)cc1 [Clofibrate] | 2.62 ± 1.7 | 0.608 ± 0.044 | 0 | 1.66 ± 0.033
Nc1ccn([C@@H]2CS[C@H](CO)O2)c(=O)n1 [Lamivudine] | 0.982 ± 0.27 | 0.984 ± 0.042 | 0.667 | 0.987 ± 0.031
COc1cc(N)c(Cl)cc1C(=O)NC1CCN(Cc2ccccc2)CC1 [Clebopride maleate] | 0.962 ± 0.3 | 0.9245 ± 0.0057 | 0.917 | 0.912 ± 0.027
N[C@@H]1CCCCN(c2c(F)cc3c(=O)c(C(=O)O)cn(C4CC4)c3c2Cl)C1 [Besifloxacin hydrochloride] | 0.997 ± 0.35 | 1.02 ± 0.033 | 0.833 | 1.02 ± 0.018
CO[C@@]1(NC(=O)C(C(=O)O)c2ccc(O)cc2)C(=O)N2C(C(=O)O)=C(CSc3nnnn3C)CO[C@@H]21 (some centres not stated) [Moxalactam disodium salt] | 0.871 ± 0.28 | 1.04 ± 0.014 | 0.917 | 0.984 ± 0.067
Cc1cc(-n2c(=O)[nH]c(=O)n(C)c2=O)ccc1Oc1ccc(SC(F)(F)F)cc1 [Toltrazuril] | 1.34 ± 0.62 | 0.8688 ± 0.0053 | 0.5 | 1.09 ± 0.045
N#Cc1cc(NC(=O)C(=O)O)c(Cl)c(NC(=O)C(=O)O)c1 [Lodoxamide] | 1.24 ± 0.55 | 0.9808 ± 0.0037 | 0.917 | 1.05 ± 0.059
Nc1cc(N2CCCCC2)nc(N)[n+]1[O-] [Minoxidil] | 0.953 ± 0.24 | 1.05 ± 0.053 | 0.917 | 0.99 ± 0.065
Clc1ccccc1C(c1ccccc1)(c1ccccc1)n1ccnc1 [Clotrimazole] | 2.06 ± 1.1 | 0.861 ± 0.11 | 0.583 | 1.26 ± 0.1

Compound | glomerular separation [1] | glomerular width [2] | fraction of imaged embryos annotated as normal kidney [3] | pronephric angle neck segment [4]
COc1ccc(-c2cc(=S)ss2)cc1 [Anethole-trithione] | 1.04 ± 0.42 | 0.886 ± 0.027 | 0.909 | 1.04 ± 0.066
CC(=O)N(CC(C)C(=O)O)c1c(I)cc(I)c(N)c1I (configuration not stated) [Iocetamic acid] | 0.546 ± 0.25 | 0.974 ± 0.011 | 0.917 | 0.986 ± 0.024
CC(C)(O/N=C(\C(=O)N[C@@H]1C(=O)N2C(C(=O)[O-])=C(C[n+]3ccccc3)CS[C@H]12)c1csc(N)n1)C(=O)O [Ceftazidime pentahydrate] | 0.761 ± 0.12 | 0.993 ± 0.046 | 1 | 0.961 ± 0.018
O=C(COc1ccc(Cl)cc1)N1CCN(Cc2ccc3c(c2)OCO3)CC1 [Fipexide hydrochloride] | 1.26 ± 0.55 | 0.86 ± 0.031 | 0.75 | 1.24 ± 0.11
O=C1NCCN1c1ncc([N+](=O)[O-])s1 [Niridazole] | 1.24 ± 0.57 | 0.867 ± 0.021 | 0.833 | 1.14 ± 0.077
O=C(O)Cc1ccc(-c2ccccc2)cc1 [Felbinac] | 4.74 ± 1.6 | 0.627 ± 0.0096 | 0 | 1.73 ± 0.04
OCCOCCN1CCN(C2=Nc3ccccc3Sc3ccccc32)CC1 [Quetiapine hemifumarate] | 0.872 ± 0.15 | 1.07 ± 0.066 | 0.917 | 0.98617 ± 0.00072
O=c1[nH]c(=O)n([C@H]2C[C@H](O)[C@@H](CO)O2)cc1I [Idoxuridine] | 1.12 ± 0.42 | 1.05 ± 0.017 | 0.667 | 1.05 ± 0.073
CC[C@H]1OC(=O)[C@H](C)[C@@H](O[C@H]2C[C@@](C)(OC)[C@@H](O)[C@H](C)O2)[C@H](C)[C@@H](O[C@@H]2O[C@H](C)C[C@H](N(C)C)[C@H]2O)[C@](C)(O)C[C@@H](C)[C@@H]2N[C@@H](COCCOC)O[C@H]([C@H]2C)[C@]1(C)O [Dirithromycin] | 1 ± 0.51 | 0.964 ± 0.041 | 1 | 0.981 ± 0.065
NS(=O)(=O)c1cc2c(cc1C(F)(F)F)NCNS2(=O)=O [Hydroflumethiazide] | 0.97 ± 0.25 | 1.07 ± 0.035 | 0.727 | 1.04 ± 0.14
CNCCC=C1c2ccccc2C=Cc2ccccc21 [Norcyclobenzaprine] | 1.12 ± 0.86 | 1.01 ± 0.051 | 0.833 | 0.94 ± 0.027
CCCCC1(COC(=O)CCC(=O)O)C(=O)N(c2ccccc2)N(c2ccccc2)C1=O [Suxibuzone] | 1.48 ± 0.71 | 0.92 ± 0.016 | 0.75 | 0.992 ± 0.016
CN(C(=O)C(Cl)Cl)c1ccc(OC(=O)c2ccco2)cc1 [Diloxanide furoate] | 2.17 ± 1 | 0.777 ± 0.037 | 0.25 | 1.25 ± 0.081
CN(CCCCCCCCCCN(C)C(=O)Oc1cccc([N+](C)(C)C)c1)C(=O)Oc1cccc([N+](C)(C)C)c1 [Demecarium bromide] | 1.54 ± 0.77 | 0.923 ± 0.032 | 1 | 1.078 ± 0.0073
CN(C)c1cc(NC(=O)CNC(C)(C)C)c(O)c2c1C[C@H]1C[C@H]3[C@H](N(C)C)C(O)=C(C(N)=O)C(=O)[C@@]3(O)C(O)=C1C2=O [Tigecycline] | 0.759 ± 0.22 | 1.03 ± 0.045 | 0.833 | 0.954 ± 0.02
CCOC1O[C@H]([C@@H](COCc2ccccc2)OCc2ccccc2)[C@H](OCc2ccccc2)[C@H]1O (some centres not stated) [Tribenoside] | 1.42 ± 0.96 | 0.865 ± 0.056 | 0.667 | 1.01 ± 0.018
CC(C)c1c(C(=O)Nc2ccccc2)c(-c2ccccc2)c(-c2ccc(F)cc2)n1CC[C@@H](O)C[C@@H](O)CC(=O)O [Atorvastatin] | 3.42 ± 1.4 | 0.691 ± 0.032 | 0 | 1.65 ± 0.047
Oc1ccc(C2CNCCc3c2cc(O)c(O)c3Cl)cc1 (configuration not stated) [Fenoldopam] | 0.757 ± 0.32 | 1.01 ± 0.038 | 0.917 | 0.979 ± 0.053
Cc1c(NC(=O)c2cccnc2)c(=O)n(-c2ccccc2)n1C [Nifenazone] | 0.806 ± 0.28 | 1.03 ± 0.014 | 0.833 | 1 ± 0.023
C[C@]12C=CC(=O)C=C1CC[C@H]1[C@@H]3C[C@@H](O)[C@](O)(C(=O)CO)[C@@]3(C)C[C@H](O)[C@@]12F [Triamcinolone] | 1.19 ± 0.58 | 1.23 ± 0.034 | 0.75 | 1.119 ± 0.0058
COc1ccc(C(=O)NCc2cccnc2)cc1C(=O)NCc1cccnc1 [Picotamide monohydrate] | 0.955 ± 0.31 | 1.028 ± 0.0052 | 0.75 | 0.991 ± 0.0099
COC(=O)Nc1nc2cc([S+]([O-])c3ccccc3)ccc2[nH]1 (configuration not stated) [Oxfendazol] | 1.06 ± 0.33 | 1.05 ± 0.043 | 0.833 | 1.036 ± 0.006
CC(=O)OCC(CCn1cnc2cnc(N)nc21)COC(C)=O [Famciclovir] | 0.793 ± 0.23 | 1.06 ± 0.048 | 1 | 0.9775 ± 0.004
Nc1nc2n[nH]nc2c(=O)[nH]1 [Azaguanine-8] | 0.905 ± 0.36 | 1 ± 0.058 | 0.833 | 0.984 ± 0.02
CCCOc1cc(N)ccc1C(=O)OCCN(CC)CC [Propoxycaine hydrochloride] | 0.859 ± 0.24 | 0.982 ± 0.023 | 0.917 | 1.01 ± 0.023
COc1cccc2c1C(=O)c1c(O)c3c(c(O)c1C2=O)C[C@@](O)(C(=O)CO)C[C@@H]3O[C@H]1C[C@H](N)[C@H](O)[C@H](C)O1 [Doxorubicin hydrochloride] | 1.19 ± 0.75 | 0.959 ± 0.11 | 0.75 | 0.9779 ± 0.0016
